Rows were chosen to be rich in hits. Some 5.7% of all compounds tested hit in one or more screens of this group.
ATXN2 expr inh – inhibitors of ATXN2 expression | AID 1745845 | HEK-293 ATXN2-luciferase reporter, luminescence, 24 h | 360,000 compounds, 0.72% hits | Potency, µM (series often up to 57 µM), for inactives: top-dose activity change, negative = inhibition, usual class: inhibitors; also: potency is read from the fitted curve at half-maximal effect; % is scaled to controls: 0 for no effect and ±100 for the full control effect; nearly all actives have a fitted effect of over 55% in size
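qHTS (up to 57 uM final) was run with 24 h compound exposure of reporter cells at 37 °C. Each well was multiplexed: SteadyGlo luminescence measured ATXN2-luciferase expression after a fluorogenic Gly-Phe-AFC viability readout (25 uM final).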
HepG2 tox – kills HepG2 cells in TGF-b inhibitor counter-screen; 410,000 compounds, 0.76% hits; Potency, µM (titrated, usually from 46.1 µM), for the others: at the highest dose activity change, negative = cytotoxicity, hits mostly cytotoxic; HepG2 CAGA-GFP viability, ATP luminescence, 18 h; also: potency is read from the fitted curve at half-maximal effect
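CellTiter-Glo luminescence gave cytotoxicity after 18 hours at 37 degrees C. The cells were HepG2 CAGA-GFP in 1% FBS DMEM, stimulated with 500 pg/mL TGF-beta after compound addition. %Activity was normalised to no-cell wells (complete cell-killing) and DMSO (no toxicity), and curves were fitted and classified.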
ATXN viability – reduces viability in counter-screen for ATXN expression inhibitors; S2 cells (HEK-293 line with an ATXN2-luciferase reporter) viability, CellTiter-Fluor protease fluorescence, 24 h; Potency, µM (top dose mostly 56.7 µM), hits mostly cytotoxic; 400,000 compounds, 0.49% hits; AID 651635; also: potency is read from the fitted curve at half-maximal effect; nearly all actives have a fitted effect of over 40% in size
TGFb inhibitor – TGF-b pathway inhibition; 410,000 compounds, 1.2% hits; Potency, µM (doses to about 46.1 µM), inactives show top-dose activity, negative = inhibition, hits mostly inhibitors; HepG2 CAGA-GFP TGF-b/SMAD3 reporter, GFP fluorescence, 18 h; TGF-beta stimulated, 500 pg/mL final; also: potency is read from the fitted curve at half-maximal effect; % is scaled to controls: 0 for no effect and ±100 for the full control effect; nearly all actives have a fitted effect of over 65% in size
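Smad-responsive CAGA-GFP expression was quantified in HEPG2 cells exposed to compounds and 500 pg/mL final TGF-beta for 18 h at 37 degrees C; unstimulated wells defined full inhibition.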
IL-1B inflam inh – blocks inflammasome-driven IL-1 beta release. 360,000 compounds, 4.7% hits. activity change, % at 57.5 µM. THP-1 LPS/ATP IL-1B secretion, AlphaLISA, 16 h; stronger effect = lower value. AID 743279; in the data active = activity change below about -50%; inconclusive = mostly about -30% to -49%; also: % is scaled to controls: 0 for no effect and ±100 for the full control effect
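Secreted IL-1B measured by AlphaLISA bead assay after 16 h compound exposure of THP-1 cells; compounds (final up to 57.5 uM) added 1 h before LPS (250 ng/mL) and ATP (1.25 mM) stimulation; lower signal means less secretion.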
An asterisk follows results filed as active; i = inactive; u = inconclusive; x = no result shown; ! = not confirmed by another sample; [ ] = remark or other dose. Unless noted, calls follow the shape of the dose curve; as a rule, active = well fitted curve in the direction sought with a large enough effect; inconclusive = small, poorly fitted or top-dose-only effect, or another doubt; inactive = no such curve, though single readings can be large; an effect the other way counts as inactive or inconclusive.

SMILES	ATXN2 expr inh	HepG2 tox	ATXN viability	TGFb inhibitor	IL-1B inflam inh
COc1cc(F)c(F)c(Nc2ccc(I)cc2F)c1NS(=O)(=O)C1(C[C@H](O)CO)CC1	-6%	x	x	x	x
COc1ccc(OC)c2cc3ccccc3cc12	18µM*	-7%	x	-6%	0
CCCCn1c(NC(C)=O)c(C#N)c2nc3ccccc3nc21	-16%	-49%	x	1%	10
CC1=C(C(=O)OCC2CCCO2)C(c2cccc(C(F)(F)F)c2)C2=C(CC(c3ccco3)CC2=O)N1 (stereo unspecified)	x	-22%	x	u	-53*
CC1CCC(CN2C(Nc3ccccc3)=NC[C@@H]2Cc2ccccc2)CC1 (stereo partly specified)	16µM*	-37%	u	-7%	-23
Cc1cc2c(c(-c3cnccn3)c1)OC(CNC(=O)c1cc(Cl)ccc1F)C2 (stereo unspecified)	x	x	i	x	x
O=[N+]([O-])c1ccc(C2(O)CN(c3ccccc3)C3=[N+]2CCS3)cc1 (stereo unspecified)	-16%	2%	x	-3%	u
Cc1ccccc1N1CCN(S(=O)(=O)c2cccs2)CC1	0%	-12%	i	-5%	-54*
O=C(CCOCCOCCOCCOCCC(=O)Nc1c(I)cc(I)c(C(=O)O)c1I)Nc1c(I)cc(I)c(C(=O)O)c1I	6%	x	i	x	x
COc1ccccc1Cn1c(/C=C/c2ccccc2)nc2ccccc21	1%	-20%	i	u	-80*
NC(=O)c1ccccc1OCCOc1ccc(Br)cc1	-25%	4%	i	-29%	-59*
Cc1cc(C)c2sc(N(CCCN(C)C)C(=O)CN3C(=O)c4ccccc4C3=O)nc2c1	u	-65%	i	u	0
c1ccc(SSc2ccccn2)nc1	-20%	-40%	i	u	-91*
CN1C(=O)c2ccccc2Sc2ccc(NC(=O)NCc3ccc(Cl)cc3)cc21	x	-3%	x	-3%	x
N/C(=N\O)c1cn(Cc2ccccc2Cl)c2ccccc12	-9%	-3%	i	17%	-66*
Cc1ccc(Nc2cc(-c3cccc(N4C(=O)c5ccccc5C4=O)c3)ncn2)cc1NS(C)(=O)=O	17%	x	x	x	x
COc1cc(C=C2CCC/C(=C\c3ccc(O)c(OC)c3)C2=O)ccc1O	16µM*	x	28µM*	x	x
C=CCN(CC=C)c1nc2ccccc2nc1C(C#N)C(=O)OCCOC (stereo unspecified)	-6%	-1%	u	-3%	u
CCc1nc2ccccc2nc1N1CCN(S(=O)(=O)c2ccccc2)CC1	7%	-7%	i	13%	-90*
CCOC(=O)c1[nH]c(C)c(C(=O)OC)c1C	1%	36%	i	23%	x
CCCCNc1c(-c2ccc(OC)c(Sc3ccc(OC)cc3)c2)nc2ccccn12	u	-64%	u	u	-104*
COc1cccc2c1-c1c(O)cccc1C2=O	x	-1%	i	15%	-20
O=C(Cn1cnc2onc(-c3ccc(F)cc3)c2c1=O)N1CCN(c2ccccc2F)CC1	-6%	-11%	i	-19%	x
CCCC(=O)Nc1ccc2nc(SCC(=O)Nc3ccc(N4CCOCC4)c(Cl)c3)sc2c1	3%	-18%	i	-1%	-50*
CCc1nn(CC(=O)N(C)Cc2ccccc2)c(=O)c2cc3sccc3n12	x	-20%	x	u	x
SMILES	ATXN2 expr inh	HepG2 tox	ATXN viability	TGFb inhibitor	IL-1B inflam inh
O=C(c1ccc2c(c1)OCCO2)N(Cc1cccnc1)c1nc2ccc(F)cc2s1	x	-21%	x	-4%	x
CCOc1ccc2c(c1)-c1c(ssc1=S)C(C)(C)N2C(=O)CSC1=NCCS1	-10%	6%	i	-7%	-54*
Oc1ccc(Cl)cc1C1C=C(c2ccc3c(c2)OCO3)NC(c2ccc(Cl)cc2)N1 (stereo unspecified)	x	-61%	x	u	x
O=C(c1[nH]ncc1-c1cccc(Br)c1)C1CO1 (stereo unspecified)	-36%	-13%	u	u	-96*
COc1ccc2nc(Nc3ccccc3OC)sc2c1	x	-20%	i	-4%	-8
CSc1ccc(CCNC(=O)Cn2c(C)c3cnn(-c4ccccc4)c(=O)c3c2C)cc1	2%	-21%	i	-28%	x
COc1ccc(CNC(=O)Cc2c(C)c3cc4c(C)coc4c(C)c3oc2=O)cc1	x	0%	x	-2%	x
CC(C)OC(=O)c1cc2c(ccn2C)n1CC(=O)N(Cc1ccccc1)c1ccccc1	44%	-1%	i	u	-64*
CCc1ccc(Nc2cc(C(=O)NCCCN3CCOCC3)c3ccccc3n2)cc1	-31%	7.1µM*	u	-5%	2
Cc1ccc(NC(=O)CN2C(=O)C3(SCC(=O)N3c3ccc(F)c(F)c3)c3ccccc32)c(C)c1 (stereo unspecified)	-14%	-14%	i	1%	x
C=CCNC(=O)/C(C#N)=C/c1ccc(SC)cc1	-9%	-19%	i	6%	-57*
COc1ccc(-c2c(N)nnc3c2[nH]c2ccccc23)cc1OC	15%	7%	i	40%	-64*
O=C(CN(c1ccc(Br)cc1)S(=O)(=O)c1ccc(Cl)c([N+](=O)[O-])c1)NCCc1ccccc1	-12%	26%	u	17%	-13
O=C(NCc1ccco1)c1ccc(Br)c(S(=O)(=O)N2CCCCC2)c1	3%	-11%	i	-23%	-59*
COc1cc(N=c2ssnc2Cl)c(OC)cc1Cl	u	-44%	u	u	-88*
CCN(CC)CCN(C(=O)c1ccc(S(=O)(=O)N(C)C2CCCCC2)cc1)c1nc2ccc(OC)cc2s1	4%	-10%	i	3%	-77*
CCC(C)n1ncn(-c2ccc(N3CCN(c4ccc(OC[C@H]5CO[C@](Cn6cncn6)(c6ccc(Cl)cc6Cl)O5)cc4)CC3)cc2)c1=O (stereo partly specified)	u	x	i	x	x
Cc1cc(C)n2c(Nc3ccc(C(C)C)cc3)c(-c3ccsc3)nc2n1	x	-21%	x	3.5µM*	x
CCc1cc(C(=O)NCc2c(C)ncc3c2CCN(C(=O)C2=CCCC2)C3)no1	x	x	i	x	x
O=C(CC(C(=O)O)c1ccc(Cl)cc1)c1ccc(Br)cc1 (stereo unspecified)	15%	10µM*	i	-4%	20
Cc1ccc(C)c(C(=O)N(Cc2nc(-c3ccc(Cl)cc3)no2)C(C)C)c1	u	-17%	i	10µM*	-8
CN(Cc1ccccc1)c1ccc(-c2nc(-c3ccccn3)no2)cc1[N+](=O)[O-]	-18%	-16%	u	-4%	x
CCCS(=O)(=O)NCc1ccc2c(c1)cc(C)n2C	29%	-4%	i	6%	-69*
COn1c(-c2ccccc2)nc2c1CCc1c-2no[n+]1[O-]	0%	1%	i	10%	-63*
OC1(c2cccnc2)CCN(Cc2ccc3c(c2)CN(Cc2ccsc2)CCO3)CC1	x	x	i	x	x

Screening results: PubChem BioAssay, National Center for Advancing Translational Sciences (NCATS)
